Inconclusive results are not listed. The source made the active and inactive calls. Unless noted, the call rests on the fitted dose curve; in most records, active means well fitted curve in the direction sought with a large enough effect in the repeat runs; inconclusive means weak or mixed curves; inactive means no such curve, though single readings can be large; an effect the other way counts as inactive or inconclusive.
Columns and labels:
[1] = biological target: Progesterone receptor (Homo sapiens) (UniProt P06401); experiment: qHTS assay to identify small molecule agonists of the progesterone receptor (PR) signaling pathway (AID 1346784; calls by dose curve; further: nearly all actives have a fitted effect of over 30% in size)
In short: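 Using charcoal-stripped serum (2%) to limit endogenous steroids, PR-UAS-bla HEK 293T cells received compounds for 16 hr at 37C after 6 hr plating; beta-lactamase FRET fluorescence was recorded following 2 hr substrate loading at room temperature.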

[2] = biological target: Progesterone receptor (Homo sapiens) (UniProt P06401); experiment: qHTS assay to identify small molecule antagonists of the progesterone receptor (PR) signaling pathway (AID 1346795; active means well fitted inhibition curve with a large enough effect in the signal ratio in the repeat runs, not every such curve was filed as active; the % refers to the signal ratio)
In short: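 Inhibition of R5020-induced (1 nM final) beta-lactamase reporter signal in PR-UAS-bla HEK293T cells was scored by FRET fluorescence after overnight (16 hr) compound treatment.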

[3] = qHTS assay to identify small molecule antagonists of the progesterone receptor (PR) signaling pathway - cell viability counter screen (AID 1346798); further: series mostly up to about 92 µM; nearly all actives have a fitted effect of over 50% in size
In short: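 ATP content as viability readout: CellTiter-Glo luminescence, 30 min room temperature, in PR-UAS-bla HEK293T cells after 16 hr compound/R5020 treatment at 37C and 5% CO2.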

[4] = qHTS assay to identify small molecule agonists of the progesterone receptor (PR) signaling pathway - cell viability counter screen (AID 1346799; calls by dose curve; further: nearly all actives have a fitted effect of over 45% in size)
In short: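 Cytotoxicity in PR-bla HEK293T cells: 16 h compound, 37C; CellTiter-Glo added post-FRET read; luminescence after 30 min RT.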

[5] = qHTS assay to identify small molecule antagonists of the TGF-beta/Smad signaling pathway - cell viability counter screen (AID 1346824); further: nearly all actives have a fitted effect of over 50% in size
In short: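 SBE-bla HEK 293T cells, incubated overnight, then compound plus 0.25 ng/mL TGF-beta1 (stock added) for 5 hr at 37 C. Viability was read in the same wells by CellTiter-Glo luminescence after 30 min at room temperature.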

[6] = qHTS assay to identify small molecule agonists of the TGF-beta/Smad signaling pathway - cell viability counter screen (AID 1346829); further: top concentration of the series differs between compounds; nearly all actives have a fitted effect of over 45% in size
In short: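 SBE-bla HEK 293T cells plated overnight, compound exposure 5 hr at 37 C. Viability read in the same wells by CellTiter-Glo luminescence after 30 min at room temperature, following the beta-lactamase read.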

[7] = qHTS assay to identify small molecule agonists of the TGF-beta/Smad signaling pathway (AID 1346859; active means well fitted activation curve with a large enough effect in the signal ratio in the repeat runs, not every such curve was filed as active; the % refers to the signal ratio; further: series mostly up to about 77 µM)
In short: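 Stable Smad binding element-beta-lactamase HEK 293T cells; 5 hr compound exposure at 37 C under 5% CO2; 2 hr room-temperature substrate step; fluorescence excited at 405 nm, collected at 460 nm and 530 nm.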

[8] = biological target: Thyrotropin-releasing hormone receptor (Homo sapiens) (UniProt P34981); experiment: qHTS assay to identify small molecule antagonists of the thyrotropin-releasing hormone receptor (TRHR) signaling pathway (AID 1346877; active means well fitted inhibition curve with a large enough effect in the repeat runs, not every such curve was filed as active; further: series mostly up to about 51 µM)
In short: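 TRHR-expressing HEK293 cells loaded with calcium dye for 2 h at 37 C; compounds pre-incubated 5 min at room temperature before TRH challenge at 1 nM final. Intracellular calcium fluorescence read kinetically for 3 min; 15 concentrations in triplicate.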

[9] = biological target: Thyrotropin-releasing hormone receptor (Homo sapiens) (UniProt P34981); experiment: qHTS assay to identify small molecule agonists of the thyrotropin-releasing hormone receptor (TRHR) signaling pathway (AID 1346891; calls by dose curve; further: series mostly up to about 58 µM)
In short: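 In 1536-format, 1500 TRHR-Hek293 cells per well grew 18 h, took up calcium dye for 2 h at 37 °C, received compound, and were read kinetically; 15-point titrations, triplicates.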

[10] = Human pregnane X receptor (PXR) small molecule agonists, qHTS cell viability counter screen (AID 1346977); further: nearly all actives have a fitted effect of over 50% in size
In short: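 Readout is CellTiter-Fluor fluorescence from PXR-Luc HepG2 cells. Plated cells rested 5hr, then were treated with compounds for 24hr at 37C and 5% CO2, with reagent present during the last hour.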

[11] = Caspase-3/7 induction in HepG2 cells by small molecules, qHTS assay (AID 1346978); further: nearly all actives have a fitted effect of over 15% in size
In short: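 Wild-type HepG2 cells, 2,000/well, settled 5 hr at 37 C and 5% CO2, then compound-treated for 17 hr; caspase-3/7 activity read by luminescent Caspase-Glo 3/7 after 30 min at room temperature.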

[12] = Caspase-3/7 induction in CHO-K1 cells by small molecules, qHTS cell viability counter screen (AID 1346979); further: nearly all actives have a fitted effect of over 35% in size
In short: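 To flag cytotoxic compounds, treated CHO-K1 wild-type cells were given CellTiter-Fluor at 16hr and read fluorescently after 1hr at 37C; the caspase-3/7 luminescence was measured in these same wells.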

[13] = Caspase-3/7 induction in CHO-K1 cells by small molecules, qHTS assay (AID 1346980); further: nearly all actives have a fitted effect of over 15% in size
In short: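 Wild-type CHO-K1 cells exposed to compounds for 17hr at 37 C, 5% CO2. Caspase-3/7 activity then measured by Caspase-Glo 3/7 luminescence after 30min at room temperature.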

[14] = biological target: Nuclear receptor subfamily 1 group I member 2 (Homo sapiens) (UniProt O75469); experiment: Human pregnane X receptor (PXR) small molecule agonists, qHTS assay (AID 1346982); further: nearly all actives have a fitted effect of over 35% in size
In short: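 PXR-Luc HepG2 reporter cells (CYP3A4-driven luciferase) in 5% charcoal-stripped FBS medium, plated 5 h before compound addition, then treated 24 h at 37C. Luciferase read by ONE-Glo luminescence after 30 min at room temperature.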

[15] = Caspase-3/7 induction in HepG2 cells by small molecules, qHTS cell viability counter screen (AID 1346981); further: series mostly up to about 92 µM; nearly all actives have a fitted effect of over 30% in size
In short: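 Wild-type HepG2 cells, 2,000/well, settled 5 hr at 37 C, 5% CO2 before compound addition. Viability read by CellTiter-Fluor fluorescence, reagent added after 16 hr compound exposure, then 1 hr at 37C, in the same wells as the caspase read.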

[16] = biological target: Nuclear receptor subfamily 1 group I member 2 (Rattus norvegicus) (UniProt Q9R1A7); experiment: Rat pregnane X receptor (rPXR) activation by small molecules, qHTS assay (AID 1346983); conditions: rPXR luciferase reporter cells, One-Glo luminescence, 24 h; max activation: active compounds read high; further: nearly all actives have a fitted effect of over 20% in size
In short: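 Cell-based rPXR activation assay: rPXR cells, 2,000 per well, rested 5hr at 37 C, then exposed to compounds in DMSO for 24 hr at 37 C. Luciferase activity read by One-Glo luminescence after 30 min at room temperature.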

[17] = biological target: Nuclear receptor subfamily 1 group I member 2 (Homo sapiens) (UniProt O75469); experiment: CYP3A4 induction through human pregnane X receptor (PXR) by small molecules, qHTS assay (AID 1346984); further: nearly all actives have a fitted effect of over 40% in size
In short: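 DPX-2 HepG2 cells carrying a PXR response element and CYP3A4-promoter luciferase construct, treated with compounds 24 hr at 37C. Then P450-Glo CYP3A4 Luciferin-IPA substrate (3uM final) for 3 hr at 37C, One-Glo added, luminescence read.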

[18] = biological target: Nuclear receptor subfamily 1 group I member 2 (Homo sapiens) (UniProt O75469); experiment: Human pregnane X receptor (PXR) activation by small molecules, qHTS assay (AID 1346985); further: nearly all actives have a fitted effect of over 40% in size
In short: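 DPX-2 cells (HepG2 co-transfected with a PXR response element and a CYP3A4-promoter luciferase construct) were seeded at 2,000 per well, rested 5 hr at 37C, then exposed to DMSO-dissolved compounds for 24 hr. Activation was read as luciferase luminescence.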

[19] = biological target: Cytochrome P450 2D6 (Homo sapiens) (UniProt P10635); experiment: Cytochrome P450 Family 2 Subfamily D Member 6 (CYP2D6) small molecule antagonists: luciferase reporter qHTS assay (AID 1671196); further: series mostly up to about 120 µM; nearly all actives have a fitted effect of over 50% in size
In short: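 Cell-free P450-Glo system: CYP2D6 with proluciferin substrate was pre-incubated with compound for 10 min, then reacted with NADPH regeneration for 1 h at room temperature. Luciferin product was detected after 20 min, and data were reported as relative luminescence units.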

[20] = biological target: Cytochrome P450 2C19 (Homo sapiens) (UniProt P33261); experiment: Cytochrome P450 Family 2 Subfamily C Member 19 (CYP2C19) small molecule antagonists: luciferase reporter qHTS assay (AID 1671197); further: series mostly up to about 120 µM; nearly all actives have a fitted effect of over 65% in size
In short: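 P450-Glo CYP2C19 system: enzyme-substrate mix with compound 10 min at room temperature, then NADPH regeneration solution, 1 h at 37C. Proluciferin-to-luciferin conversion detected by luminescence after 20 min with detection reagent; ketoconazole as positive control.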
On the % scale 0 is the no-effect control and ±100 the full control effect.

Sequence of Thyrotropin-releasing hormone receptor (Homo sapiens) (P34981 whole entry, looked up): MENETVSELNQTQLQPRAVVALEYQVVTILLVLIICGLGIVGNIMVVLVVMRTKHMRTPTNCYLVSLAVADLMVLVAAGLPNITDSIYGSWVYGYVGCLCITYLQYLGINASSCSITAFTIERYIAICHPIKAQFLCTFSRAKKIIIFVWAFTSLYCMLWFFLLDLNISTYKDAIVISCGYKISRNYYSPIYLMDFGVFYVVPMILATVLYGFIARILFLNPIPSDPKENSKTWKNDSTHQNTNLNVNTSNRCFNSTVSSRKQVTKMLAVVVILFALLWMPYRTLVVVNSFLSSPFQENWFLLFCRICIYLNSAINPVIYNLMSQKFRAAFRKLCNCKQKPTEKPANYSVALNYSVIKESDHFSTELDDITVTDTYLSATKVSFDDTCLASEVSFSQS
Sequence of Cytochrome P450 2D6 (Homo sapiens) (P10635 whole entry, looked up): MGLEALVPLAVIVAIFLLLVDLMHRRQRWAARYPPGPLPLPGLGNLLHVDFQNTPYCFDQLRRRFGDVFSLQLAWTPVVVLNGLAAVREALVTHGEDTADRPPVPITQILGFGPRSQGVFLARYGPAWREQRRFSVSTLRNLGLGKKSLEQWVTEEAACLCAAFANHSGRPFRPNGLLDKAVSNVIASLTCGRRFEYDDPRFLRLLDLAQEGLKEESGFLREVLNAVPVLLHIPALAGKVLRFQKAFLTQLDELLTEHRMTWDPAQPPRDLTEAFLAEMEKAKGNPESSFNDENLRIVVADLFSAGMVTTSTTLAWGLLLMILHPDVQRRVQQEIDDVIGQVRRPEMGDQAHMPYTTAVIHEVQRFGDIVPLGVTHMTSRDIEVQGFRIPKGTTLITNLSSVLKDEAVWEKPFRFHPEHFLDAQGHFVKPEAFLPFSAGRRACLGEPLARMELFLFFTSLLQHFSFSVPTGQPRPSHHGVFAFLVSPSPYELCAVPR
Sequence of Cytochrome P450 2C19 (Homo sapiens) (P33261 whole entry, looked up): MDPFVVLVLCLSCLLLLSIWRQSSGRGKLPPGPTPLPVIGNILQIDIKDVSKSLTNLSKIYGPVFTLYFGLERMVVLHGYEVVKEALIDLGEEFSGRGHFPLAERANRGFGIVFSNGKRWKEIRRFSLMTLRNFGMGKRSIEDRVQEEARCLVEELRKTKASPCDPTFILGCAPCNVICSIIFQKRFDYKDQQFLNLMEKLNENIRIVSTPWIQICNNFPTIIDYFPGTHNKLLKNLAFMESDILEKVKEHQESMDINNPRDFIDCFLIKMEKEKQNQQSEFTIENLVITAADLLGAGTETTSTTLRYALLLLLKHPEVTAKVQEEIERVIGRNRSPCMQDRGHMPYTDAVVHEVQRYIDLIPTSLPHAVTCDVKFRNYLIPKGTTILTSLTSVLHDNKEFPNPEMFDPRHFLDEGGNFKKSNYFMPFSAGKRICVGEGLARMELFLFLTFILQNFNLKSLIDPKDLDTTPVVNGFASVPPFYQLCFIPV
Sequence of Nuclear receptor subfamily 1 group I member 2 (Homo sapiens) (O75469 whole entry, looked up): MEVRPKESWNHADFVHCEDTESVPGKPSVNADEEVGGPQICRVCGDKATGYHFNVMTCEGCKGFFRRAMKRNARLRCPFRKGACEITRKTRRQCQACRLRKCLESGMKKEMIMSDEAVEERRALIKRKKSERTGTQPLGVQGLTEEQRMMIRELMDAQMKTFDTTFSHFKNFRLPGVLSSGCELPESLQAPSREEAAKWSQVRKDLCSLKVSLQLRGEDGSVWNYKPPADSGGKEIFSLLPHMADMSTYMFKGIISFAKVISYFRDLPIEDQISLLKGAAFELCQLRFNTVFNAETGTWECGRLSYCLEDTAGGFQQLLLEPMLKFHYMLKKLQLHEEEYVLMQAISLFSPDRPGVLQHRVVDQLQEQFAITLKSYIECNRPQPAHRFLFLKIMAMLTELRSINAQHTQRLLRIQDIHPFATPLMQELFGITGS
Sequence of Progesterone receptor (Homo sapiens) (P06401 whole entry, looked up): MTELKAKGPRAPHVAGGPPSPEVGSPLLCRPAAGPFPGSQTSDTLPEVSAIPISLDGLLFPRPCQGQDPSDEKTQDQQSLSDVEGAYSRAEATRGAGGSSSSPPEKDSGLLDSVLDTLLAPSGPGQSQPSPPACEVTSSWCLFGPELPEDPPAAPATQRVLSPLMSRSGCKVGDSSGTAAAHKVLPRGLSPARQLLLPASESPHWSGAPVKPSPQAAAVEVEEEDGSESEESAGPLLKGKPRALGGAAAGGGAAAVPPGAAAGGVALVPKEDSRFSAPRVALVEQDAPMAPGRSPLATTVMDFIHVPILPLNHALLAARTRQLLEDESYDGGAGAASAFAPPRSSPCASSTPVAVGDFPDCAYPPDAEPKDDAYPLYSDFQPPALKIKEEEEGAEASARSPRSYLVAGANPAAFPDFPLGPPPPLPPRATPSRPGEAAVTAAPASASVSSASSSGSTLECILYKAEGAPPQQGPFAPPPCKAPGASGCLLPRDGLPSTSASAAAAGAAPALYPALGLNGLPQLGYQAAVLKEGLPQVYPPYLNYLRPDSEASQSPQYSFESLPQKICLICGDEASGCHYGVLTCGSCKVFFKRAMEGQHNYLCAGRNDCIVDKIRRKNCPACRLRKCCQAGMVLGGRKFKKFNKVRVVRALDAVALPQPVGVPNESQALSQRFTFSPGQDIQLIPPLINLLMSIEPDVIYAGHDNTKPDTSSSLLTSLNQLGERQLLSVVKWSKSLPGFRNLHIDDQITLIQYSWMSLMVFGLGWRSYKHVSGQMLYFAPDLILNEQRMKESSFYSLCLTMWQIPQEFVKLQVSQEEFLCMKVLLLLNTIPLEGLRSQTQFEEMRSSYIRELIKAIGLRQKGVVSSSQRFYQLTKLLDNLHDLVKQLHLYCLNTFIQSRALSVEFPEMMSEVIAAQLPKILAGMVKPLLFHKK
Sequence of Nuclear receptor subfamily 1 group I member 2 (Rattus norvegicus) (Q9R1A7 whole entry, looked up): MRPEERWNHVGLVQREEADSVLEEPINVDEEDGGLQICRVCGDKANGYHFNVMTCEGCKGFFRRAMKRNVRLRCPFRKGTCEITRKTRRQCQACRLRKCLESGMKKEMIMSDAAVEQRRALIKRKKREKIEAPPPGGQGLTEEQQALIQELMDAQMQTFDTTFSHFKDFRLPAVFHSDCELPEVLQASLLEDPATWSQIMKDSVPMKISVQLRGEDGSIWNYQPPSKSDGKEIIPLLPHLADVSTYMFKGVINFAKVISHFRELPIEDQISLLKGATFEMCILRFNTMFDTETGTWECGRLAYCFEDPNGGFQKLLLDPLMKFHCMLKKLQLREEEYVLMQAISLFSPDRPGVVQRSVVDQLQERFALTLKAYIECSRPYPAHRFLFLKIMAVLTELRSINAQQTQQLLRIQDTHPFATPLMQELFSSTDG

CCN(CC)c1cccc(C)c1
inactive: outcome [1] | Potency [2] | Potency [3] | Potency [4] | Potency [5] | Potency [6] | Potency [7] | Potency [8] | Potency [9] | Potency [10] | Potency [11] | Potency [12] | Potency [13] | Potency [14]

C/C=C/C=N/NC(=O)c1ccncc1
inactive: outcome [1] | Potency [2] | Potency [3] | Potency [4] | Potency [5] | Potency [6] | Potency [7] | Potency [8] | Potency [9] | Potency [10] | Potency [11] | Potency [12] | Potency [13] | Potency [15] | max activation [16] -3.54% | Potency [17] | Potency [18]

CCCCCCCCCCCCCCCCCO
inactive: activation [1] -3.68% [at 19 µM] | activity change, negative = inhibition [2] 1.26% [at 18.9 µM] | activity change, negative = cytotoxicity [3] -7.24% [at 18.9 µM] | activity change, negative = cytotoxicity [4] -18.8% [at 19 µM] | viability change, negative = cytotoxic [5] -8.2% [at 15.8 µM] | activity change, negative = cytotoxicity [6] -0.289% [at 15.8 µM] | activation [7] -0.867% [at 15.8 µM] | activity, negative = inhibition [8] 0.827% [at 10.5 µM] | activation [9] 0.0338% [at 11.8 µM] | activity change, negative = cytotoxicity [10] 3.58% [at 19 µM] | caspase activation [11] 0.39% [at 19 µM] | activity change, negative = cytotoxicity [12] 11.2% [at 19 µM] | caspase-3/7 activation [13] 1.08% [at 19 µM] | activation [14] 4.62% [at 19 µM] | activity change, negative = inhibition [19] -4.81% [at 23.6 µM]

Cc1cnccn1
inactive: outcome [1] | Potency [2] | Potency [3] | Potency [4] | Potency [5] | Potency [6] | Potency [7] | Potency [8] | Potency [9] | Potency [10] | Potency [11] | Potency [12] | Potency [13] | Potency [15] | Potency [14] | Potency [19] | Potency [20]

CN(C)CCN1CCOCC1
inactive: outcome [1] | Potency [2] | Potency [3] | Potency [4] | Potency [5] | Potency [6] | Potency [7] | Potency [8] | Potency [9] | Potency [10] | Potency [11] | Potency [12] | Potency [13] | Potency [15] | Potency [14] | Potency [20]

C(=C/c1ccccc1)/c1ccccc1
inactive: outcome [1] | Potency [2] | Potency [3] | Potency [4] | Potency [5] | Potency [6] | Potency [7] | Potency [8] | Potency [9] | Potency [10] | Potency [11] | Potency [12] | Potency [13] | Potency [15] | Potency [14] | Potency [20]

NCCCC(O)(P(=O)(O)O)P(=O)(O)O
inactive: outcome [1] | Potency [2] | Potency [3] | Potency [4] | Potency [5] | Potency [6] | Potency [7] | Potency [8] | Potency [9] | Potency [10] | Potency [11] | Potency [12] | Potency [13] | max activation [16] -1.25%

OCCCc1cccnc1
inactive: outcome [1] | Potency [2] | Potency [3] | Potency [4] | Potency [5] | Potency [6] | Potency [7] | Potency [8] | Potency [9] | Potency [10] | Potency [11] | Potency [12] | Potency [13] | Potency [14] | Potency [19] | Potency [20]
